An excerpt weighted towards active compounds, which were near 1.5% of everything screened.
STK33 kinase inh – inhibitors of purified STK33 kinase, primary screen, biochemical, ADP-Glo luminescence, homogeneous, cell-free; Serine/threonine-protein kinase 33 (Homo sapiens), Q9BYT3; MBP phosphorylation; inhibition, % at 10 µM; 320,000 tested, 0.073% active; AID 2661, 2010;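 active = inhibition at or above 25%, using the most active replicate where run in duplicate; inactive = inhibition below 25%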
HIF act – HIF pathway transcriptional activators, primary screen, cell-based, U2OS HRE-luciferase, luminescence | U2OS HRE-luciferase reporter; normalized: DMSO 0%, desferrioxamine 100% | activation, % at 7.5 µM (by protocol) | AID 1910, 2009 | 300,000 tested, 0.32% active;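 active = mean activation of at least 10% of the iron chelator positive control signal, with at least half of replicates also reaching 10%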
Dyrk1A ADPGlo – rat Dyrk1A kinase inhibitors, primary screen, biochemical, single point, plate reader; ADP-Glo luminescence, NFATc1 peptide; inhibition, % at 12.5 µM; 310,000 tested, 0.43% active; in the data active = inhibition above about 50%;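 note: plate controls were vehicle with enzyme for no effect and no enzyme for full effect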
PP5 primary – PP5 phosphatase inhibitors, primary screen, biochemical, fluorescence | purified PP5c, OMFP substrate fluorescence | inhibition, % at 6.7 µM | Serine/threonine-protein phosphatase 5 (Homo sapiens), P53041 | 320,000 tested, 0.18% active;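 active = inhibition above the campaign's mean inhibition across all tested compounds plus 3 SD, cut at about 9.5% in these data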;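 note: 0% = DMSO only and 100% = 100 µM cantharidin control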
PP1 counter – PP1-alpha phosphatase inhibitors, primary screen, counter-screen for PP5 inhibitor project, biochemical, fluorescence, OMFP substrate, single point. Serine/threonine-protein phosphatase PP1-alpha catalytic subunit (Homo sapiens), P62136. purified PP1alpha. inhibition, % at 6.7 µM. 320,000 tested, 0.9% active. AID 2235, 2010;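 active = inhibition above the mean inhibition of all tested compounds plus 3 SD, computed separately for each screening campaign, cut at about 15% in these data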
Target sequence (P62136 whole entry, looked up): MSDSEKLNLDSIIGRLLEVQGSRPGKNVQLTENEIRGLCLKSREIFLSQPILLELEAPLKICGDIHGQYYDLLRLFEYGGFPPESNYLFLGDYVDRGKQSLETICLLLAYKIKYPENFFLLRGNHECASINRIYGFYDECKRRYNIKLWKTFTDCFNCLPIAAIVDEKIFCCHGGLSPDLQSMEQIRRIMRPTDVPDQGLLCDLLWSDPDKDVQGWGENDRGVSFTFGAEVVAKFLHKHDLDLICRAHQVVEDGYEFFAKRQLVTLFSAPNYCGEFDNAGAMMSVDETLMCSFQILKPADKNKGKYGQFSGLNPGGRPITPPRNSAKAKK
PP1 confirm – PP1 phosphatase inhibitors, confirmation, biochemical, fluorescence, OMFP substrate, triplicate; shares compounds with PP1 counter; purified PP1alpha; inhibition, % at 6.7 µM; 1,900 tested, 52% active; AID 2358, 2010;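 active = mean PP1 inhibition above a set limit taken from the earlier primary screen, cut at about 15% in these data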
PP5 counter – PP5 phosphatase inhibition by PP1 hits, confirmation, counter-screen for PP1 inhibitor project, biochemical, fluorescence, triplicate | inhibition, % at 6.7 µM | purified PP5c, OMFP fluorescence | shares compounds with PP1 counter | 1,900 tested, 4% active;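 active = mean PP5 inhibition over triplicate wells above about 9.5% taken from the earlier PP1 screen, limit read from the data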
An asterisk follows results filed as active; ! = a repeat was not active.

How did COc1cc(C2c3c(c(C)c(C)oc3=O)Oc3c(C)c(C)oc(=O)c32)ccc1OS(=O)(=O)c1ccc(C)cc1 do in these assays?
STK33 kinase inh: 0; Dyrk1A ADPGlo: 6; PP5 primary: -1; PP1 counter: 21*; PP1 confirm: 26*; PP5 counter: -3

How did O=C(Nc1nn[nH]n1)c1cccc(Oc2ccccc2)c1 do in these assays?
STK33 kinase inh: -1; HIF act: -1; Dyrk1A ADPGlo: -3; PP5 primary: 1; PP1 counter: 26*; PP1 confirm: 8; PP5 counter: -3

How did CC(C)CCn1c(SCC(=O)NC2CCS(=O)(=O)C2)nc2cc(Cl)ccc2c1=O (stereo not drawn) do in these assays?
STK33 kinase inh: 1; HIF act: -1; Dyrk1A ADPGlo: 3; PP5 primary: 2; PP1 counter: -6

How did CCOC(=O)c1cc(-c2ccccc2)sc1NC(=O)C(C)N1C(=O)NC(C)(c2ccc(Cl)cc2)C1=O (stereo not drawn) do in these assays?
STK33 kinase inh: -1; HIF act: 0; Dyrk1A ADPGlo: 2; PP5 primary: 4; PP1 counter: 22*; PP1 confirm: 11; PP5 counter: 1

How did COc1ccc(CNC(=O)C/C(C)=N/NC(=O)c2cnccn2)cc1 do in these assays?
HIF act: 0; Dyrk1A ADPGlo: 3; PP5 primary: -2; PP1 counter: -3

How did COc1ccc(OC)c(NC(=O)CSc2nnc(CCCO)n2-c2ccccc2)c1 do in these assays?
STK33 kinase inh: -1; HIF act: 0; Dyrk1A ADPGlo: 1; PP5 primary: 0; PP1 counter: 21*; PP1 confirm: -4; PP5 counter: -2

Results for COc1ccc2[nH]c3c(c2c1)CCn1c-3nc2ccccc2c1=O ?
STK33 kinase inh: 0; Dyrk1A ADPGlo: 16; PP5 primary: 1; PP1 counter: 26*; PP1 confirm: 22*; PP5 counter: -5

How did O=S(=O)(Nc1ccc(Cl)cn1)c1cccs1 do in these assays?
STK33 kinase inh: -1; HIF act: 0; Dyrk1A ADPGlo: -7; PP5 primary: 2; PP1 counter: 3

Results for Cc1ccc(NC(=O)CCC(=O)OCc2ccc(Br)cc2)cc1 ?
STK33 kinase inh: -1; HIF act: 0; Dyrk1A ADPGlo: -2; PP5 primary: 1; PP1 counter: -2

What do the screens show for `Fc1ccccc1-c1ccc(/C=N/Nc2nc3ccccc3[nH]2)o1`?
STK33 kinase inh: -2; HIF act: 2; Dyrk1A ADPGlo: -33; PP5 primary: 4; PP1 counter: 18*; PP1 confirm: 18*; PP5 counter: 1

What do the screens show for `COc1cc(C(=O)NCCSc2ccc(F)cc2)cc(OC)c1OC`?
STK33 kinase inh: -2; HIF act: -1; PP5 primary: 0; PP1 counter: -3

What do the screens show for `CCCC(=O)NC(c1ccccc1Cl)c1ccc2cccnc2c1O` (stereo not drawn)?
STK33 kinase inh: 0; HIF act: 71*; PP5 primary: 4; PP1 counter: 20*; PP1 confirm: 10; PP5 counter: -3

How did COc1cc(/C=N/NC(=O)c2cccc(N3CCCC3=O)c2)ccc1O do in these assays?
STK33 kinase inh: 0; HIF act: 0; Dyrk1A ADPGlo: -6; PP5 primary: -1; PP1 counter: 2

Results for CCn1cc(C(=O)NCc2ccco2)c(=O)c2cc(S(=O)(=O)N3CCc4ccccc4C3)ccc21 ?
STK33 kinase inh: -1; HIF act: -1; Dyrk1A ADPGlo: -4; PP5 primary: 3; PP1 counter: 19*; PP1 confirm: 18*; PP5 counter: 1

How did Cc1nc(-c2ccc(Cl)cc2)sc1C1(C)CC(c2cccc([N+](=O)[O-])c2)=NO1 (stereo not drawn) do in these assays?
STK33 kinase inh: 0; HIF act: -1; Dyrk1A ADPGlo: -6; PP5 primary: 3; PP1 counter: -7

How did COc1ccc(-c2noc(-c3ccccc3C(=O)Nc3cccnc3)n2)cc1OC do in these assays?
STK33 kinase inh: 0; HIF act: 0; Dyrk1A ADPGlo: -1; PP5 primary: -1; PP1 counter: -3

How did Cc1cccc(C(=O)N(Cc2cccs2)C2CCS(=O)(=O)C2)c1 (stereo not drawn) do in these assays?
STK33 kinase inh: 0; Dyrk1A ADPGlo: -5; PP5 primary: -2; PP1 counter: -6

Results for Cc1cc(Cl)c(S(=O)(=O)N2CCN(c3ccc(F)cc3)CC2)cc1OCC(=O)NC1CCCCC1 ?
STK33 kinase inh: -1; HIF act: 0; Dyrk1A ADPGlo: 4; PP5 primary: 6; PP1 counter: 18*; PP1 confirm: 2; PP5 counter: -2

What do the screens show for `CN(Cc1ccccc1)C(=O)CCS(=O)(=O)c1ccc2c(c1)NC(=O)CS2`?
STK33 kinase inh: -1; HIF act: 0; Dyrk1A ADPGlo: 3; PP5 primary: -1; PP1 counter: -1

Results for COc1cc(NC(=O)Cc2c(C(=O)O)[nH]c3ccccc23)cc(OC)c1OC ?
STK33 kinase inh: -1; HIF act: 0; Dyrk1A ADPGlo: 1; PP5 primary: 0; PP1 counter: 18*; PP1 confirm: 2; PP5 counter: -1

Results for CCOC(=O)c1ccc(NC(=O)CSc2nnc(CCc3ccc(C)o3)n2-c2ccccc2)cc1 ?
STK33 kinase inh: -1; HIF act: 0; Dyrk1A ADPGlo: -4; PP5 primary: 3; PP1 counter: 19*; PP1 confirm: 14; PP5 counter: -3

How did COc1ccc(OC)c2sc(N(CCCN(C)C)C(=O)c3ccc(S(=O)(=O)N4CCc5ccccc5C4)cc3)nc12 do in these assays?
STK33 kinase inh: -3; HIF act: -8; PP5 primary: 3; PP1 counter: 20*; PP1 confirm: 22*; PP5 counter: 1

How did CC1=CC2C(C3C=CC2(C)C(=O)C3(C)O)C(C)(O)C1=O (stereo not drawn) do in these assays?
Dyrk1A ADPGlo: -4

How did Nc1cc(=O)[nH]c(SCC(=O)N2N=C(c3ccc4ccccc4c3)CC2c2ccccc2)n1 (stereo not drawn) do in these assays?
STK33 kinase inh: -1; HIF act: 1; Dyrk1A ADPGlo: -2; PP5 primary: -3; PP1 counter: 21*; PP1 confirm: 3; PP5 counter: 0

How did C#CCOCCOCCOCCNc1nc(N2CCN(C(=O)CCCCCCCCCCNC(=O)[C@@H](CCC(=O)O)n3cc(CCCCCN)nn3)CC2)nc(N2CCN(C(=O)CCCCCCCCCCNC(=O)[C@H](CCCCN)n3cc(C[C@@H](C)CC)nn3)CC2)n1 do in these assays?
STK33 kinase inh: 9; Dyrk1A ADPGlo: 4; PP5 primary: 1; PP1 counter: 18*; PP1 confirm: 11; PP5 counter: 2

Assay outcomes (PubChem)
